Data on 40 compounds can be found in PubChem BioAssay (NCATS).

“And” between values parts separate entries of the source, which are not always exact repeats. Equal entries are not always repeated. Records with an inconclusive call do not appear. A number with no mark means an inactive call. The source made the active and inactive calls. Calls follow the shape of the dose curve; as a rule, active = well fitted activation curve with a large enough effect; inconclusive = small, poorly fitted or top-dose-only effect; inactive = flat fitted curve, though single readings scatter.
Potency is read from the fitted curve at half-maximal effect.

The experiment can be described thus: qHTS assay for environmental chemicals that activate the Aryl hydrocarbon Receptor (AhR) signaling pathway (AID 651777). Also: nearly all actives have a fitted effect of over 15% in size. As to activation: % of control where 0% means no effect. The following applies: 1A2-DRE human hepatoma cells, luciferase, 24 h; activation: hits give high values. An excerpt:
National Center for Advancing Translational Sciences [NCATS]
NIH Chemical Genomics Center [NCGC]
U.S. Environmental Protection Agency [EPA]
National Institutes of Environmental Health Sciences [NIEHS]
National Toxicology Program [NTP]
The Aryl hydrocarbon Receptor (AhR) plays a critical role in the development of cancer or neoplasm and its formation is most likely due to genetic mutations and the influence of environment. Exposure to environmental pollutants such as polycyclic aromatic hydrocarbons (PAH), their halogenated derivatives and heterocyclic amines causes the induction of phase I and II enzymes. The transcriptional activation of CYP1A2 is directly regulated by AhR.
A cell based assay (1A2-DRE cells, developed by Puracyp, Inc., CA) was used to assess the activation of AhR. Human hepatoma cells were stably transfected with the dioxin response element (DRE) and CYP1A2 promoter fused to a luciferase gene. Increased luciferase activity can be used to identify the compounds that cause the induction of CYP1A2 and AhR activation.
1,200 cells in 5 uL/well were dispensed into white wall/solid bottom 1536-well plates using a Multidrop Combi (Thermo Scientific) dispenser. Following transfer of 23 nL compound or DMSO vehicle by a pin tool, the plates were incubated 24 hr at 37 C and 5% CO2. 5 ul One-Glo (Promega) was then added to each well and following 30 min incubation at room temperature, luciferase activity was quantified on a ViewLux CCD-based plate reader.
(In qHTS, concentration-response curves come from the screen itself.)
Turning to `Cc1cc(Cl)ccc1N=CN(C)C`, the activation was 1.22%.

Regarding `C=C(C)C(=O)OCC(CC)CCCC` (stereo not given), the activation was 1.05%.

In the case of `FC(F)C(F)(F)OCC(Cn1cncn1)c1ccc(Cl)cc1Cl` (stereo not given), the activation was 2.65%.

As to `CCCCCCCCn1sccc1=O`, the activation is 1.42% and -3.52%.

As to `[CH3][Hg][Cl]`, the activation is 1.1%.

Consider `C[C@@H]1CC[C@@]2(OC1)O[C@H]1[C@@H](O)[C@H]3[C@@H]4CC[C@H]5C[C@@H](O[C@@H]6O[C@H](CO)[C@H](O[C@@H]7O[C@H](CO)[C@@H](O)[C@H](O[C@@H]8OC[C@@H](O)[C@H](O)[C@H]8O)[C@H]7O[C@@H]7O[C@H](CO)[C@@H](O)[C@H](O[C@@H]8O[C@H](CO)[C@@H](O)[C@H](O)[C@H]8O)[C@H]7O)[C@H](O)[C@H]6O)[C@H](O)C[C@]5(C)[C@H]4CC[C@]3(C)[C@H]1[C@@H]2C`, for which the activation was -9.71%.

For the compound `O=C(O)C1(O)c2ccccc2-c2ccc(Cl)cc21` (stereo not given), the activation is 9.46%.

As to `O=[N+]([O-])c1cc(C(F)(F)F)cc([N+](=O)[O-])c1Cl`, the activation was 0.493%.

As to `c1ccc2cc3c(cc2c1)-c1cccc2cccc-3c12`, the Potency was 2.82 µM (active) and 2.51 µM (active).

Regarding `CCCCCCCCCCCCC1=C(OC(C)=O)C(=O)c2ccccc2C1=O`, the activation is 1.53%.

Regarding `COP(=S)(OC)Oc1ccc([N+](=O)[O-])c(C)c1`, the activation is 2.78%.

Regarding `Clc1ccc(-c2cc(Cl)c(Cl)cc2Cl)cc1Cl`, the activation is 1.74%.

With `CCOP(=O)(SC(C)CC)SC(C)CC` (stereo not given), the activation was 0.937%.

For `CCOP(=S)(OCC)SCn1nnc2ccccc2c1=O`, the activation is 6.1%.

With `COP(=O)(NC(C)=O)SC` (stereo not given), the activation is -1.62%.

For the compound `CCC(C)c1cc([N+](=O)[O-])cc([N+](=O)[O-])c1O` (stereo not given), the activation was 6.77%.

Consider `CC(C)N1C(=O)N(c2ccccc2)CSC1=NC(C)(C)C`, for which the activation was -0.494% and 3.86%.

`CC1(C)[C@H](C=C(Cl)Cl)[C@H]1C(=O)O[C@H](C#N)c1ccc(F)c(Oc2ccccc2)c1`: the activation was 1.36% and 3.44%.

As to `Oc1ccc(C2(c3ccc(O)cc3)c3ccccc3-c3ccccc32)cc1`, the activation was -0.464%.

Take `ClC1=C(Cl)C2(Cl)C3C4OC4C(Cl)C3C1(Cl)C2(Cl)Cl` (stereo not given): the activation was -0.371%.

Consider `CCC[CH2][Sn](=[O])[CH2]CCC`, for which the activation is 3.37%.

As for `Cc1cc(Cl)ccc1OC(C)C(=O)O` (stereo not given), the activation was 0.794%.

For the compound `COc1nn(C(=O)NS(=O)(=O)c2ccccc2OC(F)(F)F)c(=O)n1C`, the activation was 1.39%.

Take `CCOP(=S)(Oc1cnc(C(C)(C)C)nc1)OC(C)C` (stereo not given): the activation is 6.61%.

In the case of `O=C(O)C(F)(F)C(F)(F)C(F)(F)C(F)(F)C(F)(F)F`, the activation is 0.455%.

With `CCc1nn(C)c(C(=O)NCc2ccc(C(C)(C)C)cc2)c1Cl`, the activation is 6.31%.

As to `CCC(CC)Nc1c([N+](=O)[O-])cc(C)c(C)c1[N+](=O)[O-]`, the activation was 4.64%.

Take `CCOC(=O)COc1cc(-c2nn(C)c(OC(F)F)c2Cl)c(F)cc1Cl`: the Potency is 44.7 µM (active).

For the compound `COC(=O)NS(=O)(=O)c1ccc(N)cc1`, the activation is -0.0088% and 0.402%.

With `CCOC1Oc2ccc(OS(C)(=O)=O)cc2C1(C)C` (stereo not given), the activation was 1.08%.

With `CN(C)P(=O)(N(C)C)N(C)C`, the activation is 0.845%.

For the compound `Nc1ccccc1C(=O)OCCc1ccccc1`, the Potency is 44.7 µM (active).

`CCSCc1ccccc1OC(=O)NC`: the activation was 0.553%.

Regarding `C=CCOC(=O)C(C)(C)OC(=O)c1cc(-n2c(=O)cc(C(F)(F)F)n(C)c2=O)ccc1Cl`, the activation is 1.35%.

In the case of `CCC(C)(CC)c1cc(NC(=O)c2c(OC)cccc2OC)on1`, the activation is 0.26%.

On to `C=CC(=O)NCO`, for which the activation is 0.0723% and 1.42%.

On to `FC(F)(F)c1ccc(OCCCOc2c(Cl)cc(OCC=C(Cl)Cl)cc2Cl)nc1`, for which the activation was -0.256%.

`O=C(NC(=O)c1c(F)cccc1F)Nc1cc(Cl)c(OC(F)(F)C(F)F)c(Cl)c1`: the activation was 0.0082%.

For `COC(=O)N(OC)c1ccccc1COc1ccn(-c2ccc(Cl)cc2)n1`, the activation was 10.6%.

For the compound `CCC(C)Nc1c([N+](=O)[O-])cc(C(C)(C)C)cc1[N+](=O)[O-]` (stereo not given), the activation is 5.25%.
